Three compounds from PubChem BioAssay (EPA / NIEHS) can be followed below.

Active and inactive are the calls of the source. Rule for the calls: active = hit-call score of the fitted dose curve at least 0.9, where 1 is the maximum; inactive = score below 0.9.

In assay [1] the target is Bile acid receptor (Homo sapiens) (UniProt Q96RI1). In words: ATG_IR1_CIS: Attagene CIS-FACTORIAL HepG2 Assay for human Nuclear Receptor Subfamily 1 Group H Member 4 (NR1H4), IR1 submotif (AID 2282946). Conditions: IR1 reporter transcription, actives raise or lower the signal. The procedure, abridged:
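HepG2 cells transiently transfected with multiplexed cis-element reporter units read endogenous transcription factor activity. After 24 h compound exposure, reporter mRNA was quantified by RT-PCR, fluorescent labelling, HpaI digestion and capillary electrophoresis; bidirectional fitting versus DMSO baseline.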

A short description of assay [2]: ATG_GRE_CIS: Attagene CIS-FACTORIAL HepG2 Assay for human Glucocorticoid Response Elements (GRE) (AID 2282947). To be noted: HepG2 GRE cis-reporter, Attagene multiplex mRNA; actives raise or lower the signal. The method in brief:
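Reporter transcripts read by RT-PCR with capillary electrophoresis fluorescence after a 24 h chemical exposure of HepG2 cells transiently transfected with multiple cis-element reporter units. Gain or loss fitted against DMSO.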

Assay [3] is described as follows: ATG_ISRE_CIS: Attagene CIS-FACTORIAL HepG2 Assay for human Interferon Regulatory Factor 1 (IRF1) binding to an Interferon-Stimulated Response Element (ISRE) (AID 2282948). To be noted: HepG2 ISRE cis-reporter (Attagene), mRNA transcription readout; actives raise or lower the signal. The method in brief: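 Multiplexed mRNA reporter readout in human liver HepG2 cells: cis-element-driven reporters transfected, compound added for 24 h, transcripts amplified, fluorescently labelled and sized by capillary electrophoresis; curve fitting bidirectional against DMSO.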

Assay [4] is described as follows: ATG_M_06_CIS: Attagene CIS-FACTORIAL HepG2 Assay for M06 Transcription Factor (Internal Marker) (AID 2282950). Conditions: HepG2 Attagene CIS-FACTORIAL M06 internal marker reporter; actives raise or lower the signal. The method in brief:
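HepG2 cells transiently transfected with cis-regulated multiple reporter transcription units were exposed to chemical for 24 h; reporter mRNA was quantified by RT-PCR, 6-FAM primer labelling, HpaI digestion and capillary electrophoresis, fitted bidirectionally against DMSO.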

The target in assay [5] is Hypoxia-inducible factor 1-alpha (Homo sapiens) (UniProt Q16665). The assay can be described thus: ATG_HIF1a_CIS: Attagene CIS-FACTORIAL HepG2 Assay for human Hypoxia Inducible Factor 1 (HIF1A) (AID 2282951). Conditions: HepG2 Attagene cis-factorial HIF1a reporter transcription; actives raise or lower the signal. The procedure, abridged: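 Transient MRTU transfection of human HepG2 liver cells, 24 h compound treatment, then total RNA isolation, oligo(dT) reverse transcription, PCR amplification, fluorescent labelling and capillary electrophoresis of reporter fragments. Gain or loss relative to DMSO.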
Hypoxia-inducible factor 1-alpha (Homo sapiens), sequence (Q16665 whole entry, looked up, the tested form may be a part): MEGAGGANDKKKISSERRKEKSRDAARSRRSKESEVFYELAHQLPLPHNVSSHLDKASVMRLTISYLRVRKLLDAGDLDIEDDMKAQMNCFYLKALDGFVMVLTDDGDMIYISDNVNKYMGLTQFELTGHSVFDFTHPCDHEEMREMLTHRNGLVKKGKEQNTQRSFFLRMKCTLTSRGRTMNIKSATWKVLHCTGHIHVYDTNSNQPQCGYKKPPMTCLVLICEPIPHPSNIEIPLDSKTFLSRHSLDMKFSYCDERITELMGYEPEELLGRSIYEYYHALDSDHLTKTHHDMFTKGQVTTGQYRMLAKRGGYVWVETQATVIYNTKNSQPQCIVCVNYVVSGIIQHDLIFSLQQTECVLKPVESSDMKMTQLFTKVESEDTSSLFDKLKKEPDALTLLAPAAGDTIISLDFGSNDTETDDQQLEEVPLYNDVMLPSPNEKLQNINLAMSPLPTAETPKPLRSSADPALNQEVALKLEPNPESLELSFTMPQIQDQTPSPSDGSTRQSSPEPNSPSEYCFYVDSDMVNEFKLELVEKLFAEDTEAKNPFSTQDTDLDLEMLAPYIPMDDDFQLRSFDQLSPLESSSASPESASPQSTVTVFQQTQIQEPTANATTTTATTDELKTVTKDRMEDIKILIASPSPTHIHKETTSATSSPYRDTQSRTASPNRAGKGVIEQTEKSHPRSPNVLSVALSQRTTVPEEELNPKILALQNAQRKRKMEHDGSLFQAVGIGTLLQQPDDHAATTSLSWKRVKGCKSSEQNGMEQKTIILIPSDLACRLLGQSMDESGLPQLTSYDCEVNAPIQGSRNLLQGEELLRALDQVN

For assay [6], the target named is Hepatocyte nuclear factor 6 (Homo sapiens) (UniProt Q9UBC0). In words: ATG_HNF6_CIS: Attagene CIS-FACTORIAL HepG2 Assay for human Hepatocyte Nuclear Factor 6 (HNF6) (AID 2282952). To be noted: HepG2 Attagene cis-factorial HNF6 reporter transcription; actives raise or lower the signal. The method in brief:
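Using cis-element reporters in HepG2 liver cells, the assay tracks endogenous factor-driven transcription 24 h post-dosing. Signal comes from 6-FAM-labelled, HpaI-digested RT-PCR fragments, with gain or loss scored against DMSO.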

Assay [7] deals with Heat shock factor protein 1 (Homo sapiens) (UniProt Q00613). The assay can be described thus: ATG_HSE_CIS: Attagene CIS-FACTORIAL HepG2 Assay for human Heat Shock Transcription Factor 1 (HSE) (AID 2282953). Conditions: HepG2 HSE cis-reporter, Attagene RNA transcription; actives raise or lower the signal. The procedure, abridged:
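HepG2 cells transiently transfected with multiple reporter transcription units under cis-regulatory promoter control, measuring endogenous transcription factor activity. After 24 h chemical exposure, reporter mRNA quantified by RT-PCR, fluorescent labelling, HpaI digestion and capillary electrophoresis; bidirectional fit versus DMSO.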

A short description of assay [8]: ATG_MRE_CIS: Attagene CIS-FACTORIAL HepG2 Assay for human Metal Responsive Element (MRE) (AID 2282954). To be noted: HepG2 MRE cis-reporter transcription, Attagene multiplex; actives raise or lower the signal. The method in brief:
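Endogenous MRE-dependent transcription read as reporter mRNA in transiently transfected human HepG2 cells at 24 h. RNA reverse-transcribed, PCR-amplified, labelled and resolved by capillary electrophoresis; gain or loss relative to DMSO.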

Assay [9] in a line: ATG_PBREM_CIS: Attagene CIS-FACTORIAL HepG2 Assay for human Phenobarbital-responsive Enhancer Module (PBREM) (AID 2282955). To be noted: HepG2 PBREM cis-reporter, Attagene multiplexed transcription; actives raise or lower the signal. The procedure, abridged: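 Endogenous transcription factors in human liver HepG2 cells drive a PBREM cis-element reporter, whose transcript level after 24 h treatment is quantified by RT-PCR with capillary electrophoresis; activity fitted in both directions against DMSO.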

In assay [10] the target is Paired box protein Pax-6 (Homo sapiens) (UniProt P26367). In words: ATG_Pax6_CIS: Attagene CIS-FACTORIAL HepG2 Assay for human Paired Box 6 (PAX6) (AID 2282956). To be noted: HepG2 CIS-FACTORIAL PAX6 reporter transcription, RNA readout; actives raise or lower the signal. The procedure, abridged:
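Fluorescent RT-PCR products separated by capillary electrophoresis report PAX6-linked promoter mRNA in HepG2 cells 24 h post-dose. Curves fitted bidirectionally, DMSO as negative control.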

Assay [11] is described as follows: ATG_PXRE_CIS: Attagene CIS-FACTORIAL HepG2 Assay for human Pregnane X Receptor Element (PXRE) (AID 2282957). To be noted: HepG2 Attagene CIS-FACTORIAL PXRE reporter, mRNA; actives raise or lower the signal. The procedure, abridged:
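Using HepG2 transfected with multiple reporter transcription units, endogenous factor-driven transcription was scored as reporter mRNA after 24 h exposure.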

A short description of assay [12]: ATG_PPRE_CIS: Attagene CIS-FACTORIAL HepG2 Assay for human Peroxisome Proliferator-activated Response Element (PPRE) (AID 2282958). Conditions: HepG2 PPRE cis-element reporter, Attagene transcription factor profiling; actives raise or lower the signal. The procedure, abridged:
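HepG2, transient MRTU transfection (cis promoter elements, endogenous TFs). 24 h dosing. RNA → oligo(dT) RT → PCR → 6-FAM primer extension → HpaI digest → CE. Bidirectional fit vs DMSO.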

A short description of assay [13]: ATG_Sox_CIS: Attagene CIS-FACTORIAL HepG2 Assay for human SRY-box transcription factor (SOX) (AID 2282960). To be noted: HepG2 Attagene cis-factorial SOX reporter, mRNA; actives raise or lower the signal. The procedure, abridged:
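Endogenous factor activity in human liver HepG2 cells carrying transfected cis-regulated reporter units. RNA taken 24 h post-dose, reverse-transcribed, PCR-amplified and sized by capillary electrophoresis. Gain or loss of signal fitted relative to DMSO.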

The target of assay [14] is Transcription factor Sp1 (Homo sapiens) (UniProt P08047). In words: ATG_Sp1_CIS: Attagene CIS-FACTORIAL HepG2 Assay for human Specificity Protein 1 (Sp1) (AID 2282961). Conditions: HepG2 Sp1 cis-reporter transcription, actives raise or lower the signal. The method in brief:
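Transient MRTU-transfected HepG2, 24 h compound exposure. Total RNA → oligo(dT) RT → PCR of reporter → 6-FAM primer extension → HpaI digest → CE. Endpoint fitted both directions vs DMSO.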

Assay [15] can be described thus: ATG_SREBP_CIS: Attagene CIS-FACTORIAL HepG2 Assay for human Sterol Regulatory Element Binding (SREBP) (AID 2282962). To be noted: HepG2 Attagene cis-factorial SREBP reporter, mRNA; actives raise or lower the signal. The procedure, abridged: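 Endogenous factor activity is measured in HepG2 through multiplexed reporter units under cis-element control. Following a 24 h incubation, reporter transcripts are reverse-transcribed, PCR-amplified and sized by capillary electrophoresis; activity is fitted in both directions relative to DMSO.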

The target of assay [16] is Signal transducer and activator of transcription 3 (Homo sapiens) (UniProt P40763). In words: ATG_STAT3_CIS: Attagene CIS-FACTORIAL HepG2 Assay for human Signal Transducer and Activator of Transcription 3 (STAT3) (AID 2282963). Conditions: HepG2, Attagene cis-factorial STAT3 reporter transcription; actives raise or lower the signal. The method in brief: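 Readout is reporter transcript quantified by RT-PCR and capillary electrophoresis, with 6-FAM primer extension and HpaI digestion. Total RNA is taken 24 h after dosing transiently transfected HepG2 carrying cis-regulated reporter units. Bidirectional fit against DMSO.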
Signal transducer and activator of transcription 3 (Homo sapiens), sequence (P40763 whole entry, looked up): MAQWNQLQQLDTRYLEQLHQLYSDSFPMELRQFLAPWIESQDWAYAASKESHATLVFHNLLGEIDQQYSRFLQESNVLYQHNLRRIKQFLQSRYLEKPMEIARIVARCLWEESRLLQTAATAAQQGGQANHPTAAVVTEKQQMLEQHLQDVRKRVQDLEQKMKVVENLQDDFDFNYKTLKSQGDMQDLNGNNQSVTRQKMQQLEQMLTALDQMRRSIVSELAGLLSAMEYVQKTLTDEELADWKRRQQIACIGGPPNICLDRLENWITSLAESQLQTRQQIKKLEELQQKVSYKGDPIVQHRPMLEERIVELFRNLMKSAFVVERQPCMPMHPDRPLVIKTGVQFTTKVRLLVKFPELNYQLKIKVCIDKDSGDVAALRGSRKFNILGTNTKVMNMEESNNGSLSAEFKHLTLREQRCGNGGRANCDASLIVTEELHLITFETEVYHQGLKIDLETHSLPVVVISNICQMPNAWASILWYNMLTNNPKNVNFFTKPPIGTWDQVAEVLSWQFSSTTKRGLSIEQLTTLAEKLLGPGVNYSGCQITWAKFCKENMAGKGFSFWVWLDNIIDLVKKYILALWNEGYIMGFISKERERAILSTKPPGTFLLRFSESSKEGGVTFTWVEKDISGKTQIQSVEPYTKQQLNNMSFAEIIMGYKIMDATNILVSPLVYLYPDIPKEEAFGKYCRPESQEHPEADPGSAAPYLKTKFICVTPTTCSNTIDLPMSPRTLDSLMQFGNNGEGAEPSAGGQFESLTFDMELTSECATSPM

Assay [17] in a line: ATG_TA_CIS: Attagene CIS-FACTORIAL HepG2 Assay for human TA Basal Promoter (AID 2282964). Conditions: HepG2 Attagene CIS-factorial TA basal promoter reporter; actives raise or lower the signal. The procedure, abridged: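 HepG2 cells transiently transfected with multiplexed cis-promoter reporter units, dosed 24 h. Reporter mRNA measured by RT-PCR, 6-FAM labelling, HpaI digestion and capillary electrophoresis; bidirectional fit versus DMSO baseline, serving as background control.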

Assay [18] in a line: ATG_TCF_b_cat_CIS: Attagene CIS-FACTORIAL HepG2 Assay for human T-Cell-Factor with beta-catenin (TCF/b-cat) (AID 2282965). Conditions: HepG2 TCF/beta-catenin cis-reporter transcription, actives raise or lower the signal. The method in brief: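 Endogenous transcription factor activity is captured through cis-promoter reporter constructs transiently introduced into human HepG2 liver cells. Induced reporter mRNA is measured after 24 h and fitted bidirectionally relative to DMSO.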

Assay [19] can be described thus: ATG_M_32_CIS: Attagene CIS-FACTORIAL HepG2 Assay for M32 Transcription Factor (Internal Marker) (AID 2282949).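 Note: background control marker of the multiplexed CIS panel rather than a real target.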 Conditions: HepG2 Attagene cis-factorial M32 reporter, mRNA; actives raise or lower the signal. The method in brief: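 HepG2 human liver cells transiently transfected with cis-promoter-driven multiple reporter transcription units, dosed 24 h. Reporter mRNA quantified by RT-PCR, FAM-labelled primer extension, HpaI digest and capillary electrophoresis; bidirectional fit versus DMSO baseline.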

Heat shock factor protein 1 (Homo sapiens), sequence (Q00613 whole entry, looked up): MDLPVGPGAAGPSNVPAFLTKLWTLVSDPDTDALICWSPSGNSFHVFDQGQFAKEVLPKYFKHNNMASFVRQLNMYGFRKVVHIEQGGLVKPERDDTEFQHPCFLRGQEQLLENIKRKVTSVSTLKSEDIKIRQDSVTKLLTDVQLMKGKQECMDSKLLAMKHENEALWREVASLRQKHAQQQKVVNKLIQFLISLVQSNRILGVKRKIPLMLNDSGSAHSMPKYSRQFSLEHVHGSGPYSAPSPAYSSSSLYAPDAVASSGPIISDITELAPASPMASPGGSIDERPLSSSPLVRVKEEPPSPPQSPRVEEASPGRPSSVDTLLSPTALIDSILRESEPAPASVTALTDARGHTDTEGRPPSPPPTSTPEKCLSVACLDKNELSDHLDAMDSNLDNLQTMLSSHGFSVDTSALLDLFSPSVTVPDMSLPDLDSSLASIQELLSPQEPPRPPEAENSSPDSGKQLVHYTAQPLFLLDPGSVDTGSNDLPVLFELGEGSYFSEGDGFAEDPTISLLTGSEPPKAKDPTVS
Transcription factor Sp1 (Homo sapiens), sequence (P08047 whole entry, looked up): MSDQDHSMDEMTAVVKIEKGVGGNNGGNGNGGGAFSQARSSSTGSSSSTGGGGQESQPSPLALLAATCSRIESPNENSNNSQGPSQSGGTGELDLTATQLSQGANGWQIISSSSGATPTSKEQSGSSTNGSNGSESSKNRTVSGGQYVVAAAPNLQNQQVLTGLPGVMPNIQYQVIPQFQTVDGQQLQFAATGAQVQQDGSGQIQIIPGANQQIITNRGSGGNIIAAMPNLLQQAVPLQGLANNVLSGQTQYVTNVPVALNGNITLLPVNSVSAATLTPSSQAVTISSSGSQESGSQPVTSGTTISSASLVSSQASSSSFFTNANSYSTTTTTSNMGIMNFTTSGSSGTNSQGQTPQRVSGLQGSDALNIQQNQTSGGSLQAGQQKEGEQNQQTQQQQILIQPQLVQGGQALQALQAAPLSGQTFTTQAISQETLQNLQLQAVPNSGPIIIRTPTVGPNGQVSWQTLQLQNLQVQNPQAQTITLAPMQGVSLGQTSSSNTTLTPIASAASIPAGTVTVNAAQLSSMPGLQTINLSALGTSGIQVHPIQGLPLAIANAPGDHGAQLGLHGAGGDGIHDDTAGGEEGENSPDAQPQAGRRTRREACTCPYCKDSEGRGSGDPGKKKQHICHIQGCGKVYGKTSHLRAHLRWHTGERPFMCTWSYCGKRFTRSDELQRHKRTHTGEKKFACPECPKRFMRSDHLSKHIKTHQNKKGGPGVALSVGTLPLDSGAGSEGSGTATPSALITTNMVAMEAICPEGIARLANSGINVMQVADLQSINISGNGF
Hepatocyte nuclear factor 6 (Homo sapiens), sequence (Q9UBC0 whole entry, looked up, the tested form may be a part): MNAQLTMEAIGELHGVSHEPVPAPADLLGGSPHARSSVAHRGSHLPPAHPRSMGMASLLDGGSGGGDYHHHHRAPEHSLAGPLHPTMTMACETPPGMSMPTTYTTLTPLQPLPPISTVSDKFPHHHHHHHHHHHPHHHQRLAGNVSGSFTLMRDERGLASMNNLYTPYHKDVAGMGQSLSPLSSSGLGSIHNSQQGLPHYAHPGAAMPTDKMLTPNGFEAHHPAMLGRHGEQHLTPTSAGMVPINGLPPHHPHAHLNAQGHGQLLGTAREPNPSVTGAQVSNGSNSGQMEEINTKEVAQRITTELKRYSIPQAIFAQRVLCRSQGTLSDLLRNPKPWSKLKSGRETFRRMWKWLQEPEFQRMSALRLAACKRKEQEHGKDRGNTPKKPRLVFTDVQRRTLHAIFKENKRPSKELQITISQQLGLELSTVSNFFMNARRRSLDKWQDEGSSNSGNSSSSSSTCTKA
Bile acid receptor (Homo sapiens), sequence (Q96RI1 whole entry, looked up): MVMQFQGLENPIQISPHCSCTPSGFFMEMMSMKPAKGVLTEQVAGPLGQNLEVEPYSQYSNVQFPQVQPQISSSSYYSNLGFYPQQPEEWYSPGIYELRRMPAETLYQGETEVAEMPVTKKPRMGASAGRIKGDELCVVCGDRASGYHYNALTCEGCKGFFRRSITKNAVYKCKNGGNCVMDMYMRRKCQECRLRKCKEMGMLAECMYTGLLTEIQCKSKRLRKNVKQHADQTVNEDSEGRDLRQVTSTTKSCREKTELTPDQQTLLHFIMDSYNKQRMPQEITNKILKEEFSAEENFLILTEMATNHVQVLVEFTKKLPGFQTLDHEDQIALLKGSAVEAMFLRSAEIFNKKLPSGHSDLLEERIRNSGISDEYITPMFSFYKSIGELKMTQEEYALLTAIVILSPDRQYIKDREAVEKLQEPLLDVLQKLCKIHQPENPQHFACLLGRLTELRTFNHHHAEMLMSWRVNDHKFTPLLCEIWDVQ
Paired box protein Pax-6 (Homo sapiens), sequence (P26367 whole entry, looked up): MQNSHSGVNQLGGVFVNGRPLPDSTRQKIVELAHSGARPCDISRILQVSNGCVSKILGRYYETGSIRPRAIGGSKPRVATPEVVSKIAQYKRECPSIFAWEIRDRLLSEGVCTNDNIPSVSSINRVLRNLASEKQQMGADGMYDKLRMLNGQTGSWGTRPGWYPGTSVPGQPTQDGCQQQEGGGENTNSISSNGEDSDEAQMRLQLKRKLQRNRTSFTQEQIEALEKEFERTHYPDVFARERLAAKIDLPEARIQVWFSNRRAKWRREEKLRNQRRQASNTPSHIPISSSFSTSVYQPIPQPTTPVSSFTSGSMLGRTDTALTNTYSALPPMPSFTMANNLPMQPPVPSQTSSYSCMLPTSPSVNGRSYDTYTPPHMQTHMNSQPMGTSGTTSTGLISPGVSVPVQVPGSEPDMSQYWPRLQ

As for `O=P(Oc1ccccc1)(Oc1ccccc1)Oc1ccccc1`, the concentration at half-maximal activity (AC50) is 26.6 µM (active) in assay [1]; 33.4 µM (active) in assay [3]; 53.4 µM (active) in assay [7]; 33.4 µM (active) in assay [8]; 33.4 µM (active) in [10]; 8.63 µM (active) in [11]. For the same compound, the concentration at half-maximal activity (AC50) in assay [15] is 16.7 µM (active); in [17], 42 µM (active). Moreover, the compound was classed as inactive in assay [2], in [4], in [5], in assay [6], in assay [9] and in assay [12]. For the same compound, the outcome in assay [13], in [14], in assay [16] and in [18] was inactive.
With `COP(=O)(O)OC`, the call in assay [1], in [2], in [3], in [19], in assay [4] and in assay [5] was inactive. In addition, the compound was classed as inactive in assay [6], in [7], in assay [8], in assay [9], in assay [12] and in assay [13]. Also, the call in assay [14], in assay [15], in [16], in assay [17] and in assay [18] was inactive. In assay [11], the AC50 was 32.8 µM (active).
Take `CCOP(=S)(OCC)SCSCC`: the compound was classed as inactive in assay [1], in assay [2], in [3], in assay [19], in assay [4] and in [5]. Besides, the call in [6], in assay [7], in assay [10], in assay [13], in [14] and in [15] was inactive. The compound was called inactive in assay [16], in [17] and in assay [18]. Moreover, the AC50 was 151 µM (active) in assay [8], 11.7 µM (active) in assay [11] and 176 µM (active) in assay [12].

For orientation: AC50 means the concentration at which the activity in the assay is half-maximal.
